Laboratory results published in PubChem BioAssay (Tox21).
Records with an inconclusive call do not appear. Active and inactive are the calls of the source. Unless noted, calls come from the whole dose curve.

Legend:
[1] = Nuclear factor erythroid 2-related factor 2/antioxidant responsive element (Nrf2/ARE) small molecule agonists: qHTS cell viability counter screen in human keratinocytes (AID 1919968; active = well fitted curve in the direction sought with a large enough effect in the repeat runs; an effect the other way counts as inactive or inconclusive; note: nearly all actives have a fitted effect of over 55% in size)
Summary of the method: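 Seed 1,500 KeratinoSens cells per well, then incubate 5 h at 37 C/5% CO2. Add compounds in DMSO and incubate 23 h. Add CellTiter-Fluor, wait 1 h and read fluorescence.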

[2] = Nuclear factor erythroid 2-related factor 2/antioxidant responsive element (Nrf2/ARE) small molecule agonists: luciferase reporter gene qHTS assay in human keratinocytes (AID 1919969); note: nearly all actives have a fitted effect of over 35% in size
[3] = biological target: Gonadotropin-releasing hormone receptor (Homo sapiens) (UniProt P30968); assay: Human gonadotropin-releasing hormone receptor (GnRHR) small molecule agonists, calcium flux assay in GnRHR-HEK293 cells (AID 1920063); note: nearly all actives have a fitted effect of over 35% in size
Sequence of Gonadotropin-releasing hormone receptor (Homo sapiens) (P30968 whole entry, looked up): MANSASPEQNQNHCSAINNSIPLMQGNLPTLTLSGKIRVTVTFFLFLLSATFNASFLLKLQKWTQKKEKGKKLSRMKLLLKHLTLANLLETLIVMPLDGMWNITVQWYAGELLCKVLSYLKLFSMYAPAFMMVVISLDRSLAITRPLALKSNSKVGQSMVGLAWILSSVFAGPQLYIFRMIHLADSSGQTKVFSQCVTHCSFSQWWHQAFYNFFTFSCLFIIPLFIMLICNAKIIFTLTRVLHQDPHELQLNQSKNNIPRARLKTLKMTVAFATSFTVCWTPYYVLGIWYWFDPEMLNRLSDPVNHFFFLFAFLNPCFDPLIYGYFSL
Summary of the method: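 Cells: HEK293 stably expressing human GnRHR. Steps: overnight (18 h) culture, 1 h calcium dye loading at 37 C, compound addition, kinetic fluorescence read at 480/540 nm. Each compound tested at 15 concentrations in triplicate.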

[4] = biological target: KiSS-1 receptor (Homo sapiens) (UniProt Q969F8); assay: Human kisspeptin (KISS1R) small molecule agonists, calcium flux assay in KISS1R-HEK293 cells (AID 1920064; active = well fitted curve in the direction sought with a large enough effect in the repeat runs; an effect the other way counts as inactive or inconclusive)
Sequence of KiSS-1 receptor (Homo sapiens) (Q969F8 whole entry, looked up): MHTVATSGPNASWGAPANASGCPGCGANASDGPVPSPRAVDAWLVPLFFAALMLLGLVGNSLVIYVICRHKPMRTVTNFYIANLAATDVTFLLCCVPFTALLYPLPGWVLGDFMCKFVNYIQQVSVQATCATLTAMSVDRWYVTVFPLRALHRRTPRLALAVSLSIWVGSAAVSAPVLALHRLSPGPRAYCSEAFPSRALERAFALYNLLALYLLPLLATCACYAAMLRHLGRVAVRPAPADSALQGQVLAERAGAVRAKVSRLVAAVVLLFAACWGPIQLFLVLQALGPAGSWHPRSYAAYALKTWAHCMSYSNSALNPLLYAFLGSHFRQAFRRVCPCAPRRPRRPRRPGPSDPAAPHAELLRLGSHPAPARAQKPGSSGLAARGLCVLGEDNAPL
Summary of the method: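 Cells plated and incubated 18 h; dye added, 1 h at 37 C; compounds in DMSO pinned in; signal read at 480/540 nm every second for 3 min. Each compound tested at 15 concentrations in triplicate.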

[5] = G protein-coupled receptor (GPCR) small molecule agonists, calcium flux assay: HEK293 wild type cell line counter screen (AID 1920065)
Summary of the method: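 Counter-screen of the Tox21 10K library for non-specific calcium release: dye-loaded cells received compounds in DMSO and were monitored by kinetic fluorescence (480/540 nm, 3 min). Fifteen concentrations, run in triplicate.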

[6] = p53 small molecule agonists, cell-based qHTS assay with human liver microsomes (AID 1963577);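 note: p53 response element beta-lactamase reporter cells with liver microsomes plus NADPH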
Summary of the method: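 Reporter activation was measured by LiveBLAzer fluorescence intensity in p53RE-bla cells, which had been exposed to compounds for 16 h at 37 C alongside 0.5 mg/mL human liver microsomes and 0.5 mg/mL NADPH (final concentrations).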

[7] = p53 small molecule agonists, cell-based qHTS assay with rat liver microsomes (AID 1963578)
Summary of the method: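 Compound in DMSO added to p53RE-bla cells 5 h post-plating; rat microsomes/NADPH 0.5 mg/mL final; 16 h, 37 C; LiveBLAzer 2 h RT.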

[8] = p53 small molecule agonists, cell-based qHTS assay with human liver microsomes: qHTS cell viability counter screen (AID 1963579); note: nearly all actives have a fitted effect of over 45% in size
Summary of the method: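 HLM-supplemented (0.5 mg/mL final) and NADPH-supplemented (0.5 mg/mL final) p53RE-bla cultures, 4,000 cells per well, were dosed with compounds in DMSO for 16 h at 37 C; luminescent ATP detection (CellTiter-Glo, 30 min, room temperature) quantified surviving cells.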

[9] = p53 small molecule agonists, cell-based qHTS assay with rat liver microsomes: qHTS cell viability counter screen (AID 1963580); note: nearly all actives have a fitted effect of over 45% in size
Summary of the method: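 Intracellular ATP, by CellTiter-Glo luminescence, defines viability. HCT-116 p53RE-bla cells, 4,000 per well, were compound-treated in the presence of rat liver microsomes and NADPH for 16 h at 37 C.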

[10] = p53 small molecule agonists, cell-based qHTS assay: qHTS cell viability counter screen (AID 1963581); note: nearly all actives have a fitted effect of over 45% in size
Summary of the method: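 Cells: HCT-116 with p53 response element-driven beta-lactamase. Treatment: 16 h, 37 C, compounds in DMSO. Read: CellTiter-Glo luminescence after 30 min RT.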

[11] = p53 small molecule agonists, cell-based qHTS assay (AID 1963582; active = well fitted activation curve with a large enough effect in the signal ratio in the repeat runs, not every such curve was filed as active; the % refers to the signal ratio)
Summary of the method: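 Quantitative HTS in p53RE-bla cells: after a 5 h settling period, compounds delivered in DMSO were left on cells for 16 h at 37 C, and reporter induction was measured as fluorescence following 2 h substrate loading.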

[12] = biological target: 5-hydroxytryptamine receptor 2A (Homo sapiens) (UniProt P28223); assay: 5-hydroxytryptamine receptor 2A (HTR2A) small molecule antagonists, cell-based qHTS assay (AID 1963586); note: nearly all actives have a fitted effect of over 45% in size
Sequence of 5-hydroxytryptamine receptor 2A (Homo sapiens) (P28223 whole entry, looked up): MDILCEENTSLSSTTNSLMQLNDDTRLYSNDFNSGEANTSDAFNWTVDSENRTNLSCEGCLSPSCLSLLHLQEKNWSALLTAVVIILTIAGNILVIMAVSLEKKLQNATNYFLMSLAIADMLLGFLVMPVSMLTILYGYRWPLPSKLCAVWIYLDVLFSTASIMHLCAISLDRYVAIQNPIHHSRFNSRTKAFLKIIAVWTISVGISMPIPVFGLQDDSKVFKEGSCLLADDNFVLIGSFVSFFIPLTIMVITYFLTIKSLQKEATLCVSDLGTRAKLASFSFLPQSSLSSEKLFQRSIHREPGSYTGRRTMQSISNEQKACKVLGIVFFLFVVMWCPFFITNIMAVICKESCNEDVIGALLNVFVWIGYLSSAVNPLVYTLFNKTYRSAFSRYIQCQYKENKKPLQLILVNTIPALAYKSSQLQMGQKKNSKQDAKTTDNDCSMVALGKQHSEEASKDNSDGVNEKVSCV
Summary of the method: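 Antagonist-mode intracellular calcium assay: DOI (4 nM) added after 5 min compound pre-incubation at room temperature to dye-loaded HTR2A-CHO cells. Fluorescence followed for 3 min, sampled every second.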

[13] = biological target: 5-hydroxytryptamine receptor 2A (Homo sapiens) (UniProt P28223); assay: 5-hydroxytryptamine receptor 2A (HTR2A) small molecule agonists, cell-based qHTS assay (AID 1963587); note: nearly all actives have a fitted effect of over 30% in size
Summary of the method: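 Kinetic calcium-flux fluorescence (2 min, 1 sec intervals) after compound addition in agonist mode. HTR2A-CHO cells were cultured 18 h, then dye-loaded 1 h at 37 C.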

[14] = biological target: Muscarinic acetylcholine receptor M1 (Homo sapiens) (UniProt P11229); assay: Cholinergic receptor muscarinic 1 (CHRM1) small molecule antagonists, cell-based qHTS assay (AID 1963588); note: nearly all actives have a fitted effect of over 40% in size; note: potency is the fitted concentration of half-maximal effect
Sequence of Muscarinic acetylcholine receptor M1 (Homo sapiens) (P11229 whole entry, looked up): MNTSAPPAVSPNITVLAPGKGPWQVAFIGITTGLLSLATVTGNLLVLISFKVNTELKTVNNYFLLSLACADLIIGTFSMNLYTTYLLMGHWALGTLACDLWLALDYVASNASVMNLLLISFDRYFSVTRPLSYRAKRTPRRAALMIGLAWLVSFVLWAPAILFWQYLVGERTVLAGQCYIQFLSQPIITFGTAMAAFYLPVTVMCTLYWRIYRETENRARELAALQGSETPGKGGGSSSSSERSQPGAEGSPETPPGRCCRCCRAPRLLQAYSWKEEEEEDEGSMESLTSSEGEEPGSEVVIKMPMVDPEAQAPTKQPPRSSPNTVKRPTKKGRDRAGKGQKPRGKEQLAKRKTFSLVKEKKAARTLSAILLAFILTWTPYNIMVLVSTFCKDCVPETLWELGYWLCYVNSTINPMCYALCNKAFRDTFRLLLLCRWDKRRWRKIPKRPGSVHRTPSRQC
Summary of the method: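 CHRM1-CHO calcium-flux assay, antagonist mode. Cells were seeded 18 h, dye-loaded 1 h at 37 C and given compound for 5 min at RT, then acetylcholine was added at 50nM. FDSS fluorescence was read 3 min; 15 concentrations, three runs.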

[15] = biological target: Muscarinic acetylcholine receptor M1 (Homo sapiens) (UniProt P11229); assay: Cholinergic receptor muscarinic 1 (CHRM1) small molecule agonists, cell-based qHTS assay (AID 1963589); note: nearly all actives have a fitted effect of over 35% in size
Summary of the method: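 Agonist-mode qHTS in CHO cells stably carrying human muscarinic M1. Intracellular calcium is tracked by fluorescence every second after compound transfer; each compound runs at 15 concentrations in three independent runs.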

[16] = cAMP Responsive Elements (CRE) small molecule agonists, cell-based qHTS assay (AID 1963590)
Summary of the method: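 Agonist mode qHTS in CRE-bla HEK 293T cells: compounds dosed from DMSO for 3 h at 37 C/5% CO2, followed by LiveBLAzer B/G FRET substrate for 2 h at room temperature.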

[17] = cAMP Responsive Elements (CRE) small molecule antagonists, cell-based qHTS assay (AID 1963591; active = well fitted inhibition curve with a large enough effect in the signal ratio in the repeat runs, not every such curve was filed as active; the % refers to the signal ratio)
Summary of the method: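 Antagonist mode: test compounds are co-incubated with the adenylyl cyclase activator NKH477 (0.25 uM final) on CRE-bla HEK293T cells for 3 h at 37 °C, followed by LiveBLAzer substrate loading.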

[18] = biological target: Beta-2 adrenergic receptor (Homo sapiens) (UniProt P07550); assay: Adrenergic beta2 receptor (ADRB2) small molecule antagonists, cell-based qHTS assay (AID 1963592); note: series mostly up to about 92 µM; nearly all actives have a fitted effect of over 50% in size
Sequence of Beta-2 adrenergic receptor (Homo sapiens) (P07550 whole entry, looked up): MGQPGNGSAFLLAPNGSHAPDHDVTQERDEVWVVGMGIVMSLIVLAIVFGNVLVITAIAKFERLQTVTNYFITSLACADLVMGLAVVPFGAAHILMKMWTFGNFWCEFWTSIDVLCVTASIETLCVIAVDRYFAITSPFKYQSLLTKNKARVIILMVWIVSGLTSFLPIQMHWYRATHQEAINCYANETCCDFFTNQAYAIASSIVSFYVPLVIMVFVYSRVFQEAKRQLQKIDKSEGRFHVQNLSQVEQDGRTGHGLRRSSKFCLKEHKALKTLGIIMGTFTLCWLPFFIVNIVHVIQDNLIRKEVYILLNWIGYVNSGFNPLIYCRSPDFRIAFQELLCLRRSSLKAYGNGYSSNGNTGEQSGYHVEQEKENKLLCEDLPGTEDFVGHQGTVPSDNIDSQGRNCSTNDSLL
Summary of the method: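 Cells (CHO, stable ADRB2 overexpression) incubated 18-20hr at 37C; compounds added from DMSO; agonist mix (1nM isoproterenol, 100uM IBMX, 25uM Ro-20-1724) added; 0.5hr RT; d2-cAMP and anti-cAMP-cryptate added; 1hr RT; 665/615 nm read.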

[19] = biological target: Beta-2 adrenergic receptor (Homo sapiens) (UniProt P07550); assay: Adrenergic beta2 receptor (ADRB2) small molecule agonists, cell-based qHTS assay (AID 1963593);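 note: CHO cells stably overexpressing human ADRB2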
Summary of the method: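 CHO cells stably over-expressing ADRB2 were plated overnight at 37C, then dosed with compounds plus a stimulation mix containing 100uM IBMX and 25uM Ro-20-1724 for 0.5hr at room temperature. cAMP was measured by HTRF competition, 1hr.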

[20] = biological target: D(2) dopamine receptor (Homo sapiens) (UniProt P14416); assay: Dopamine D2 receptor (DRD2) small molecule agonists, cell-based qHTS assay (AID 1963594); note: nearly all actives have a fitted effect of over 35% in size
Sequence of D(2) dopamine receptor (Homo sapiens) (P14416 whole entry, looked up): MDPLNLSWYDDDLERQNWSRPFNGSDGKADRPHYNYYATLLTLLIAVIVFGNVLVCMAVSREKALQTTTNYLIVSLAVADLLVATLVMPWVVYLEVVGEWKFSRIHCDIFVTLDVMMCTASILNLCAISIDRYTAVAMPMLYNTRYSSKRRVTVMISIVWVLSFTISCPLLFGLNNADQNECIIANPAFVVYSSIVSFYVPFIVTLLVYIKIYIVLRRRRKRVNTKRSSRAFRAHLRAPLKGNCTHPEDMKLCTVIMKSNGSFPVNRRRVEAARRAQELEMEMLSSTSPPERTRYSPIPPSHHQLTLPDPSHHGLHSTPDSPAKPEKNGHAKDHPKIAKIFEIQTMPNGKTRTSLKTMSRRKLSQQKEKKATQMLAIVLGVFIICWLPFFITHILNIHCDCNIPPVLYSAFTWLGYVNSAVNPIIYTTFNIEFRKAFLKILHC
Summary of the method: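 cAMP accumulation in DRD2-HEK293 cells measured by HTRF after 1 h detection; compounds added 10 min before NKH477 (200nM […]) forskolin-analogue stimulation, 30 min at room temperature, with Ro20-1724 present at 0.1 mM final.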
% is set by controls: 0 for no effect and ±100 for the full control effect.

CC1=CCC(C(C)(C)O)CC1 (stereo not given)
inactive: Potency [1] | Potency [2] | Potency [3] | Potency [4] | Potency [5] | Potency [6] | Potency [7] | Potency [8] | Potency [9] | Potency [10] | Potency [11] | Potency [12] | Potency [13] | Potency [14] | Potency [15] | Potency [16] | Potency [17] | Potency [18] | Potency [19] | Potency [20]

O=c1oc2c(O)c(O)cc3c(=O)oc4c(O)c(O)cc1c4c23
inactive: activity change, negative = cytotoxicity [1] -4.32% [at 19 µM] | activity, positive = activation [2] -10.8% [at 19 µM] | activity change [3] 0.294% [at 11.8 µM, active compounds read high] | activation [4] -1.64% [at 15.8 µM] | activation [5] 0.163% [at 11.8 µM] | activation [6] -4.17% [at 13.5 µM] | activation [7] -5.41% [at 13.6 µM] | activity change, negative = cytotoxicity [8] 3.06% [at 13.5 µM] | activity change, negative = cytotoxicity [9] -3.76% [at 13.5 µM] | activity change, negative = cytotoxicity [10] -7.94% [at 13.5 µM] | activation [11] -1.21% [at 13.5 µM] | activity, negative = inhibition [12] -5.93% [at 12.7 µM] | activation [13] 2.19% [at 15.9 µM] | activity, negative = inhibition [14] 14.7% [at 12.6 µM] | activation [15] 0.409% [at 15.8 µM] | activation [16] -1.26% [at 19 µM] | activity change, negative = inhibition [17] -7.75% [at 18.9 µM] | activity change, negative = inhibition [18] -0.63% [at 19 µM] | activation [19] -28.3% [at 19 µM] | activation [20] 15.6% [at 19 µM]

CC(=N\O)/C(C)=N/O
inactive: Potency [1] | Potency [2] | Potency [3] | Potency [4] | Potency [5] | Potency [6] | Potency [7] | Potency [8] | Potency [9] | Potency [10] | Potency [11] | Potency [12] | Potency [13] | Potency [14] | Potency [15] | Potency [16] | Potency [17] | Potency [18] | Potency [19] | Potency [20]

CCCCCCN
inactive: Potency [1] | Potency [2] | Potency [3] | Potency [4] | Potency [5] | Potency [6] | Potency [7] | Potency [8] | Potency [9] | Potency [10] | Potency [11] | Potency [12] | Potency [13] | Potency [14] | Potency [15] | Potency [16] | Potency [17] | Potency [18] | Potency [19] | Potency [20]

COc1ccc2cc1Oc1cc3c(cc1OC)CC[N+](C)(C)[C@H]3Cc1ccc(cc1)Oc1c(OC)c(OC)cc3c1[C@@H](C2)[N+](C)(C)CC3
inactive: Potency [1] | Potency [2] | Potency [3] | Potency [4] | Potency [5] | Potency [6] | Potency [7] | Potency [8] | Potency [9] | Potency [10] | Potency [11] | Potency [12] | Potency [13] | Potency [14] | Potency [15] | Potency [16] | Potency [17] | Potency [18] | Potency [19] | Potency [20]

COc1cc(C)c(Cc2cnc(N)nc2N)cc1OC
inactive: Potency [1] | Potency [2] | Potency [3] | Potency [4] | Potency [5] | Potency [6] | Potency [7] | Potency [8] | Potency [9] | Potency [10] | Potency [11] | Potency [12] | Potency [13] | Potency [14] | Potency [15] | Potency [16] | Potency [17] | Potency [18] | Potency [19] | Potency [20]

Cc1ccccc1C
active: Potency [14] 1.5 nM
inactive: Potency [1] | Potency [2] | Potency [3] | Potency [4] | Potency [5] | Potency [6] | Potency [7] | Potency [8] | Potency [9] | Potency [10] | Potency [11] | Potency [12] | Potency [13] | Potency [15] | Potency [16] | Potency [17] | Potency [18] | Potency [19] | Potency [20]
